A short description of the experiment: nonspecific BLA reporter activation – CHO NFAT-bla cells, FRET readout, counter-screen for GALR2 agonist project, confirmation (AID 865).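 Note: 0% = DMSO with PBS wells and 100% = thapsigargin positive control wells.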 As to conditions: beta-lactamase FRET activation, at 5.6 µM, hits give high values. In general terms: The purpose of a counterscreen is to sort out artefacts and off-target activity.

The source of these data is PubChem BioAssay AID865 (The Scripps Research Institute Molecular Screening Center, 2007).

Molecules are shown by their SMILES. The list shows a part of the results. Unmarked numbers belong to inactive results.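 Rule for the calls: active = activation above the screen-wide mean activation plus 3 SD (cut at about 8% in these data); inactive = the rest.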

For the molecule `Cc1cccc(N2C(=O)NC(=O)/C(=C\c3cnn(-c4ccccc4)c3)C2=O)c1`, the activation was 0.39%.
